# CtBP-E1A blk: qHTS Assay for Inhibitors of the CtBP/E1A Interaction | CtBP / adenovirus E1A interaction (AlphaScreen) | AlphaScreen GST-E1A/His-CtBP binding, 1536-well; stronger effect = lower value | activity change, % (test concentration not listed) | 0.49% of 340,000 active | AID 651724, 2012; in the data active means activity change below about -65%; inconclusive means mostly about -30% to -63%
#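 Protein mix (5X: 125 nM each GST-E1A, His-CtBP) was incubated with pinned compound 2 h at 37 deg C in dark, in 50 mM Tris pH 8.0 buffer with 300 mM NaCl. Glutathione donor and nickel acceptor beads followed; AlphaScreen signal read after 1 h.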
# TDP1 cell noCPT: qHTS for Inhibitors of human tyrosyl-DNA phosphodiesterase 1 (TDP1): qHTS in cells in absence of CPT; DT40 Tdp1-/- hTDP1 cells, no CPT, ATP luminescence, 48 h; 15% of 420,000 active; Potency, µM (highest dose often 46.2 µM), for the others: top-dose activity change, negative = growth inhibition, actives largely listed as inhibitors; further: potency means the concentration at half of the fitted maximal effect; nearly all actives have a fitted effect of over 55% in size
#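 Seeded 400 DT40-hTDP1 cells/well (vehicle DMSO, no 20 nM CPT); pinned compounds; ≥48 hr at 37 °C; CellTiter-Glo luminescence as viability measure.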
# Six1-Eya2 inh: qHTS Assay for Inhibitors of the Six1/Eya2 Interaction | Homeobox protein SIX1 (Homo sapiens) + Protein phosphatase EYA2 (Homo sapiens), … | AlphaScreen GST-Six1/His-Eya2 binding, biochemical; stronger effect = lower value | activity change, % (concentration not given with the values) | 0.56% of 360,000 active; in the data active means activity change below about -65%; inconclusive means mostly about -30% to -63%
# Target sequence (O00167 whole entry, looked up): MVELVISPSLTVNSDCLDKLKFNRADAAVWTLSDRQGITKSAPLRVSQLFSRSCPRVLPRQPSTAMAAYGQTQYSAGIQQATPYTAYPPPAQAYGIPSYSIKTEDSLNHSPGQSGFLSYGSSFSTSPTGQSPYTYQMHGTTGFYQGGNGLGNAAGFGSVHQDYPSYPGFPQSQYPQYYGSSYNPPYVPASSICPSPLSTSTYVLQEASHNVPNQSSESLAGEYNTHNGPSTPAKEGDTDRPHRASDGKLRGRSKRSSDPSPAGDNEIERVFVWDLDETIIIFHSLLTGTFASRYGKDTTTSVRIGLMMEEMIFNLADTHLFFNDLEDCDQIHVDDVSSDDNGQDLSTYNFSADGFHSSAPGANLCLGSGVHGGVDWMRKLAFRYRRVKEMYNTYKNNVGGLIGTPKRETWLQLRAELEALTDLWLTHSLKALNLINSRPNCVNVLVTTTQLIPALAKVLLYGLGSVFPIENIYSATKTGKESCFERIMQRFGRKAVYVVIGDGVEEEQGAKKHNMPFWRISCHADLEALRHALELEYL
# Target sequence (Q15475 whole entry, looked up): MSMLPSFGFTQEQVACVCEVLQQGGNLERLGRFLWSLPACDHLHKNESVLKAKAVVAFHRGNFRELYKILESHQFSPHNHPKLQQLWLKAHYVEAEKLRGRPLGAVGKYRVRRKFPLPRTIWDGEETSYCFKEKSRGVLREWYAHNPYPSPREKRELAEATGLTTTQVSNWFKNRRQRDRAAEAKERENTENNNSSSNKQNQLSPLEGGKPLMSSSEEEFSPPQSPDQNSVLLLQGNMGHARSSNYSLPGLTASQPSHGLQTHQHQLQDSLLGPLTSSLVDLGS
#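 Compounds are tested against tagged Six1 and Eya2 proteins bridged by glutathione donor and nickel acceptor beads; after a one-hour incubation at 37 °C without light, AlphaScreen emission is recorded.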
# TDP1 cell CPT: qHTS for Inhibitors of human tyrosyl-DNA phosphodiesterase 1 (TDP1): qHTS in cells in presence of CPT. chicken DT40 Tdp1-/-;hTDP1 cells + 20 nM CPT, ATP luminescence, 48 h. Potency, µM (doses to about 46.2 µM), for inactives: at the top dose activity change, negative = growth inhibition, usual class: inhibitors. 12% of 420,000 active. AID 686979, 2013; further: potency means the concentration at half of the fitted maximal effect; nearly all actives have a fitted effect of over 55% in size
#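 Chicken DT40 Tdp1-/- cells complemented with human TDP1, 400 cells/well, exposed to compounds plus 20 nM camptothecin for at least 48 h at 37 C; viability read as ATP content by CellTiter-Glo luminescence.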
# IL1B secr inh: qHTS for Inhibitors of Inflammasome Signaling: IL-1-beta AlphaLISA Primary Screen. activity change, % at 57.5 µM. THP-1 LPS/ATP IL-1B secretion, AlphaLISA, 16 h; stronger effect = lower value. 4.7% of 360,000 active; in the data active means activity change below about -50%; inconclusive means mostly about -30% to -49%
#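 THP-1 cells pretreated 1 hr with compounds (up to 57.5 uM final), then stimulated with LPS (250 ng/mL final) plus ATP (1.25 mM final); secreted IL-1B measured by AlphaLISA after 16 hr, decreased signal indicating inhibition.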
# TDP1 block: qHTS Assay for Inhibitors of Tyrosyl-DNA Phosphodiesterase (TDP1); recombinant TDP1, AlphaScreen DNA substrate cleavage; Potency, µM (highest dose often 130 µM), for the others: at the highest dose activity change, negative = inhibition, actives largely listed as inhibitors; 0.28% of 350,000 active; AID 485290, 2010; further: potency means the concentration at half of the fitted maximal effect; nearly all actives have a fitted effect of over 40% in size
#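 Recombinant human Tdp1 (E. coli-expressed, 1 nM final) preincubated with compounds 15 min at room temperature, then 5'-biotin/3'-phosphotyrosine-FITC DNA substrate (15 nM final) added for 5 min. AlphaScreen beads (10 ug/ml final) added 10 min; cleavage lowers signal.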
# Numbers without * were called inactive; i = inactive; ? = inconclusive; / = no result given. Most compounds without a hit are left out; they make up all but 18% or so of the library. Unless noted, the call rests on the fitted dose curve; in most records, active means well fitted curve in the direction sought with a large enough effect; inconclusive means small, poorly fitted or top-dose-only effect, or another doubt; inactive means no such curve, though single readings can be large; an effect the other way counts as inactive or inconclusive. On the % scale 0 is the no-effect control and ±100 the full control effect.
SMILES,CtBP-E1A blk,TDP1 cell noCPT,Six1-Eya2 inh,TDP1 cell CPT,IL1B secr inh,TDP1 block
Nc1ccc(S(=O)(=O)N2CCOCC2)cc1,/,1%,/,5%,/,1%
CC(C)C(=O)NC(c1ccc(N(C)C)cc1)c1c(O)ccc2ccccc12 (stereo not given),0,-13%,9,-20%,-2,/
Cc1ccc(C2(c3noc(CN(C)CCCN4CCOCC4)n3)CCCC2)cc1,/,/,/,/,/,6%
Cc1ccc(N2C(=O)C(Cl)=C(N3CCCCCC3)C2=O)c(C)c1,64,15µM*,77,?,?,/
CCOc1ccc2c(c1)-c1c(ssc1=S)C(C)(C)N2,?,18µM*,?,?,-17,15%
C[C@@H]1CN([C@@H](C)CO)C(=O)c2cc(NC(=O)C3CCCCC3)ccc2O[C@@H](C)CCCCO[C@@H]1CN(C)Cc1ccncc1,4,-21%,0,-20%,-4,/
COc1cccc(CNC(=O)c2ccc(CSc3nc4ccncc4n3Cc3cccc(C)c3)cc2)c1,/,16µM*,/,21µM*,/,6%
CC(C)(C)NC(=O)CC1C[C@H](C(=O)N2CCCCC2)[C@@]2(CCc3ccccc3)c3[nH]c4ccccc4c3CCN2C1=O (stereo not given in full),0,-17%,3,-2%,-12,1%
Cc1csc(NC(=O)c2ccc(C)c([N+](=O)[O-])c2)n1,-19,16µM*,-18,?,4,-3%
Cc1ccc(/C=C/c2nc3ccccc3s2)s1,73,-25%,79,-12%,-1,/
COC(=O)c1cc(=O)n2c(-c3ccc(OC)cc3)csc2n1,9,4%,0,4%,15,3%
CC(=O)c1ccc(NC2=C(N3CCOCC3)C(=O)c3ccccc3C2=O)cc1,0,21µM*,?,23µM*,-76*,10%
O=C(Cn1ncc2c([nH]c3ccccc32)c1=O)Nc1ccc(CN2CCCCC2)cc1,/,18µM*,-2,?,101,2%
COc1ccc(N2CCN(c3ncnc4c3cnn4-c3ccc(C)cc3C)CC2)cc1,-11,12µM*,-3,?,20,10%
CCOc1ccc(S(=O)(=O)N2CCC(C(=O)NCCc3ccccc3)CC2)cc1,-19,5%,5,-23%,0,5%
Cc1ccc(C(=O)c2cc([N+](=O)[O-])ccc2N2CCN(C)CC2)cc1,-13,5.8µM*,-15,5.8µM*,1,5%
Cc1c(C(=O)COC(C)(C)C)[nH]c2ccccc12,1,?,1,21µM*,-1,6%
COc1cc(OC)cc(C(=O)Nc2ccc(-n3cnnn3)c(C)c2)c1,10,?,0,-24%,-68*,3%
CC(C)CN(CCCNC(=O)c1cc(=O)[nH]c2ccc(S(=O)(=O)N3CCCC3)cc12)CC(C)C,/,-1%,/,-9%,/,0%
COc1ccccc1OCC(=O)c1[nH]c(C)c(C(C)=O)c1C,-8,12µM*,-9,15µM*,-10,-1%
COc1ccc(CCNC(=O)c2cc(=O)c3cc(C)cc(C)c3o2)cc1OC,/,23µM*,/,21µM*,/,4%
COc1cc(NC(=O)C2=CC(c3ccc(F)cc3)=NS(=O)(=O)N2C)cc(OC)c1OC,/,23µM*,/,?,/,9%
O=C(NCC(c1ccco1)S(=O)(=O)c1ccc(Cl)cc1)c1ccccc1F (stereo not given),/,16µM*,/,?,/,-3%
Cc1nnc(SCC(=O)NN2C(=O)NC3(CCCCC3)C2=O)s1,4,-2%,0,1%,3,3%
COc1ccc(N(CC(=O)N/N=C/c2ccccc2F)S(=O)(=O)c2ccccc2)cc1,-1,-4%,0,?,12,/
SMILES,CtBP-E1A blk,TDP1 cell noCPT,Six1-Eya2 inh,TDP1 cell CPT,IL1B secr inh,TDP1 block
CC12CCC(C1)C(C)(C)C2OC(=O)c1ccccc1C(=O)O (stereo not given),1,-8%,3,-23%,13,5%
CSc1nn(Cc2ccc(F)cc2)c(N(C(C)=O)C(C)=O)c1S(=O)(=O)c1ccccc1,/,?,/,-29%,/,-4%
O=C(NCCCN1CCN(c2ccccc2F)CC1)c1nnc(Cc2ccc(Cl)cc2Cl)o1,/,15µM*,/,21µM*,/,0%
CC(C)(C)C(=O)Nc1ccc(-c2cn3ccsc3n2)cc1,-4,?,-14,14µM*,-4,-4%
COc1cccc(/C=C2\SC(=S)N(c3cccnc3)C2=O)c1OC,1,4%,-10,0%,34,0%
CC1(c2ccccc2Br)NC(=O)N(CC(=O)Nc2ccc(S(N)(=O)=O)cc2)C1=O (stereo not given),2,-12%,6,-4%,2,-4%
C[C@@H]1CN([C@H](C)CO)C(=O)c2cc(NC(=O)Nc3ccc(F)cc3)ccc2O[C@@H](C)CCCCO[C@H]1CN(C)S(=O)(=O)c1ccc(Cl)cc1,-12,?,-1,26µM*,/,/
O=C(c1ccc2c(c1)N(Cc1ccccc1F)C(=O)c1ccccc1S2=O)N1CCN(c2ccccc2)CC1 (stereo not given),/,16µM*,/,23µM*,/,6%
CN1CCN(Cc2nc3ccccc3c(=O)n2Cc2nc(-c3ccc([N+](=O)[O-])cc3)cs2)CC1,-19,5.8µM*,-23,18µM*,-97*,5%
Cc1ccc(Cl)cc1N1CCN(C(=O)c2cc3c(=O)oc4ccccc4c3s2)CC1,/,8%,/,-12%,/,0%
N#C/C(=C(/O)C(Cl)c1ccccc1)c1nc2ccccc2s1 (stereo not given),8,13µM*,-1,6.5µM*,-5,5%

# Source: PubChem BioAssay (National Center for Advancing Translational Sciences (NCATS))
